Source: PubChem BioAssay (National Center for Advancing Translational Sciences (NCATS))
Pf growth 48h: Primary qHTS for delayed death inhibitors of the malarial parasite plastid, 48 hour incubation; P. falciparum luciferase growth in erythrocytes, 48 h; Potency, µM (top dose mostly 28.7 µM), for the others: at the highest dose activity change, negative = inhibition, most hits filed as inhibitors; 5.9% of 310,000 active; AID 504832, 2011
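In quantitative HTS format, infected erythrocytes bearing luciferase-reporter parasites were treated for a single generation at 37 C. Luminescence after adding detection reagent served as the growth measure.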
HCV inh: qHTS Assay for Inhibitors of Hepatitis C Virus (HCV); Huh7.5.1 HCVcc-Cre infection, luciferase reporter, 44 h; Potency, µM (highest dose often 41.8 µM), inactives show at the highest dose activity change, negative = inhibition, usual class: inhibitors; 3.4% of 340,000 active
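1,000 cells/well; 4 h culture; + compound; + HCVcc-Cre (~0.5 moi); 44 h; luciferase substrate, RT 15 min; read 15 sec.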
AMA1-RON2 inh: qHTS for Inhibitors of AMA1-RON; Towards Development of Antimalarial Drug Lead: Primary Screen | AlphaScreen AMA1-biotinylated RON2 peptide binding | Plasmodium falciparum AMA1 (3D7) - RON2 peptide interaction | AID 720542, 2013 | 0.2% of 360,000 active | Potency, µM (highest dose often 58.2 µM), for the others: at the highest dose activity change, negative = inhibition, actives largely listed as inhibitors;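 note: 0% = vehicle wells and -100% = peptide control; nearly all actives have a fitted effect of over 45% in size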
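AMA1 (3D7) with his tag at 25 nM final met compounds first, then biotinylated RON2 peptide at 25 nM; detection used donor plus acceptor beads, 10 µg/mL apiece, read by AlphaScreen after 30 min at room temperature.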
Pf growth 96h: Primary qHTS for delayed death inhibitors of the malarial parasite plastid, 96 hour incubation; P. falciparum luciferase reporter growth, 96 h; Potency, µM (series often up to 28.7 µM), for the others: at the highest dose activity change, negative = inhibition, hits mostly inhibitors; 6.9% of 320,000 active
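Erythrocytes infected with luciferase-expressing P. falciparum were dispensed at 2% hematocrit and 0.05% parasitemia (final), then incubated with compounds 96 hours at 37 C in 5% CO2. Luminescence after detection reagent addition reported growth.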
Active calls of the source: *; ? = inconclusive; / = no result shown; [ ] = remark or other dose. Most compounds without a hit are left out; they make up all but 11% or so of the library. Calls come from the whole dose curve; as a rule, active = well fitted curve in the direction sought with a large enough effect; inconclusive = small, poorly fitted or top-dose-only effect, or another doubt; inactive = no such curve, though single readings can be large; an effect the other way counts as inactive or inconclusive. Unless noted, % is set by controls: 0 for no effect and ±100 for the full control effect; potency is the fitted concentration of half-maximal effect.

SMILES	Pf growth 48h	HCV inh	AMA1-RON2 inh	Pf growth 96h
COc1cc(OC)cc(C(=O)NCCSC2CCCCC2)c1	0.0%	3.16µM*	-6.8%	50.4%
CC(C)(C)C(=O)NCCN1CCN(C(=O)C(C)(C)C)CC1	-6.5%	8.0%	18.0%	-12.7%
Clc1ccc(-c2noc(COc3ccccc3)n2)cc1	54.6%	-24.5%	11.7%	27.2%
CN(C)c1ccc(NC(=O)C2C3C=CC(C3)C2C(=O)O)cc1 (stereo not drawn)	2.62µM*	10.0%	-9.4%	?
CCc1cc(SC#N)cc(C)c1N	8.28µM*	-6.3%	-1.0%	3.29µM*
CSc1sc(C(=O)N2CCc3ccccc32)cc1S(=O)(=O)C(C)C	?	?	-11.5%	?
Brc1cccc(-c2nc3c4ccccc4ccn3c2Cc2ccsc2)c1	/	/	119.7%	/
CC(=O)Nc1ccc(N(C(=O)c2ccco2)C(C(=O)NC2CCCCC2)c2ccccc2)cc1 (stereo not drawn)	?	2.1%	4.9%	2.6%
CCC[N+]1(CC#CC(O)(c2ccccc2)C2CCCCC2)CCCCC1 (stereo not drawn)	1.65µM*	-28.6%	-3.0%	-22.4%
Cc1ccc(C(C)NC(=O)C23CC4CC(CC(C4)C2)C3)cc1 (stereo not drawn)	-32.6%[1.15 µM]	9.3%	10.8%	0.586µM*
CC1(C)Cc2c(C#N)c(NCC3CCCO3)nc(-c3ccco3)c2CO1 (stereo not drawn)	?	?	19.1%	/
CCCn1c(SCC(=O)Nc2cccc(S(=O)(=O)NC3=NCCCCC3)c2)nc2ccccc2c1=O	8.28µM*	-17.5%	15.2%	6.57µM*
Cc1nc(SCC(=O)NC2(C#N)CCCC2)n(CC(C)C)c1C	?	?	1.1%	-8.1%
COc1ccc2c(c1)C1(Nc3ccccc3-c3nc4ccccc4n31)C(=O)N2C (stereo not drawn)	6.57µM*	2.8%	-0.8%	14.8%
O=C(COC(=O)c1cc(Cl)nc(Cl)c1)NCc1ccc2c(c1)OCO2	/	-23.2%	-1.3%	/
O=C1C=C(c2cccc(Br)c2)C[C@@H](c2ccc3c(c2)OCO3)C1	4.65µM*	-29.2%	-24.1%	?
Cc1cc2c(=Cc3ccc(N(C)C)cc3)c3ccccc3n2[n+]1C	/	1.26µM*	?	/
Cc1ccc(S(=O)(=O)Nc2c(C)n(C)n(-c3ccccc3)c2=O)cc1C(=O)OC(C)C(=O)N(C)c1ccccc1 (stereo not drawn)	-22.1%	17.7%	-6.1%	14.7µM*
O=C(NCCS(=O)(=O)N1CCCCC1)c1ccc2c(c1)OCO2	10.9%	5.4%	-0.7%	0.8%
CC(=O)Nc1ccc(S(=O)(=O)NCCC(=O)N2CCCCC2)cc1	-21.6%	9.6%	-23.9%	7.6%
CC1CCc2cc(F)ccc2N1C(=O)CCl (stereo not drawn)	?	?	23.0%	?
CC(C)(C)/C(O)=C/c1nc2cc(Cl)ccc2oc1=O	9.28µM*	-3.6%	56.6%	5.86µM*
CCNC(=S)Nc1ccc(Cl)c(C(F)(F)F)c1	1.4%	?	9.0%	0.1%
CC(=O)c1c(C)[nH]c(C(=O)OC(C)C(=O)NC2CCCCC2)c1C (stereo not drawn)	/	/	0.0%	/
CCN(C(=O)CSc1nnc(-c2ccc(OC)cc2)n1C(C)C)C1CCS(=O)(=O)C1 (stereo not drawn)	/	12.4%	21.0%	/
SMILES	Pf growth 48h	HCV inh	AMA1-RON2 inh	Pf growth 96h
c1ccc(-c2cc(-c3ccc(N4CCOCC4)cc3)nc3ccccc23)cc1	?	-10.5%	7.5%	13.1µM*
CC(C)(OC1OC(CO)C(O)C(O)C1O)[C@H]1Oc2ccc3ccc(=O)oc3c2[C@H]1O (stereo partly drawn)	1.7%	-7.0%[8.37 µM]	2.5%	-13.5%
CCn1c2ccccc2c2cc(CN3CCN(Cc4cc(OC)ccc4O)CC3)ccc21	1.17µM*	?	12.6µM*	52.7%
CCc1cccc(CC)c1N(COC)C(=O)Cn1c(C(C)O)nc2ccccc21 (stereo not drawn)	0.0%	2.3%	-2.0%	9.28µM*
O=C(CN1CCCCCCC1)N/N=C/c1ccc([N+](=O)[O-])o1	?	?	10µM*	113.3%
CO/N=C/C(C#N)=C/c1cc(C(=O)c2ccccc2)cn1C	?	10µM*	-3.7%	2.94µM*
CC(OC(=O)c1ccc(NC(=O)CC#N)cc1)C(=O)NC(c1ccccc1)c1ccccc1 (stereo not drawn)	/	7.9%	6.7%	/
COc1ccc(OC)c(NC(=O)Nc2nnc(N3CCCCC3C)s2)c1 (stereo not drawn)	-8.7%	?	-23.4%	-29.8%
CCCCn1c(N)c(N(CC(C)C)C(=O)C2CCN(S(=O)(=O)c3ccccc3)CC2)c(=O)[nH]c1=O	?	?	2.2%	?
O=C(CS(=O)(=O)c1ccc(Cl)cc1)NCCS(=O)(=O)c1ccc(Cl)cc1	2.3%	21.7%	5.4%	8.7%
NS(=O)(=O)c1ccc(N=Nc2c(O)c(C(=O)O)cc3ccccc23)cc1	?	?	8.3%	10.4µM*
CCc1nc2ccc(C(=O)NCc3ccccc3OC)cn2c1N(C)Cc1ccc(N(C)C)cc1	/	/	14.1µM*	/
CCOc1ccccc1N1CCN(CC(O)COC2CCCc3ccccc32)CC1 (stereo not drawn)	?	11.2µM*	-18.3%	?
COc1ccccc1N(CC(=O)Nc1ccc(Cc2ccncc2)cc1)S(=O)(=O)c1ccccc1	8.28µM*	?	-23.1%	?
CCOC(=O)[C@]12CCCC=C1N(Cc1ccco1)C(=O)[C@H](CC(=O)NCCc1ccccc1OC)C2	/	/	-3.6%	/
O=C(Cc1ccc(NC(=O)C2CCN(C(=O)CCc3ccccc3)CC2)cc1)Nc1ccc(C(=O)N2CCOCC2)cc1	/	15.3%	-5.3%	/
CCn1cc(C(=O)N(CCC(C)C)c2c(N)n(Cc3ccccc3)c(=O)[nH]c2=O)c(=O)c2ccc(C)nc21	-29.5%	11.9%	23.9%	-14.8%
CSCCC(NC(=O)C12CC3CC(CC(C3)C1)C2)C(=O)OCC(=O)c1ccc(C)cc1 (stereo not drawn)	-4.5%	29.2%	0.0%	0.329µM*
Cc1nn(C(C)C(=O)NC2CCCCCC2)c(=O)c2nn(-c3ccccc3)c(C)c12 (stereo not drawn)	-11.3%	?	-8.0%	11.7µM*
Cc1cc(-c2nn(-c3ccccc3F)cc2CN2CCCC(O)C2)c(C)s1 (stereo not drawn)	?	2.7%	20.8%	?
Cc1nc([N+](=O)[O-])c(C(=O)OCc2ccccc2)n1C	45.4%	-2.1%	14.2%	?
COc1ccc(-c2nc3ccc(Cl)cn3c2CC(C)(C)C)cc1OC	/	/	-7.9%	/
O=C1C=C(c2cccc3c2Oc2ccccc2S3)C[C@@H](c2ccc(Cl)cc2)C1	?	-11.4%	-11.1%	?
Cc1c(Cl)cccc1NC(=O)CS(=O)(=O)c1ccccc1	-7.5%	-1.4%	34.3%	22.9%
O=C1c2cccc3cc([N+](=O)[O-])cc(c23)C(=O)N1/N=C/c1ccc(O)cc1O	11.7µM*	?	74.2%	?
O=c1[nH]c2cc3c(cc2cc1CN(CC1CCCO1)S(=O)(=O)c1ccccc1)OCCO3 (stereo not drawn)	?	13.8%	-0.2%	?
CCOC(=O)c1ccc(N2C(=O)C3CCOc4ccccc4C32)cc1 (stereo not drawn)	?	-23.6%	19.1%	?
